PubChem BioAssay (EPA / NIEHS)
Several values for one entry are separate records, joined by “and”; a condition that tells them apart may be missing. Identical values can stand only once. Activity calls are given as the source filed them. Rule for the calls: active = hit-call score of the fitted dose curve at least 0.9, where 1 is the maximum; inactive = score below 0.9.

Key:
[1] = read-out: Tissue plasminogen activator (tPA), PLAT (gene 5327); assay: BSK_BE3C_tPA: BioMAP Diversity Plus: BE3C Assay for Tissue plasminogen activator (tPA) Biomarker Activity (AID 2283041); settings: primary human bronchial epithelial cells; actives raise or lower the signal;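 note: tPA level quantified by ELISA one day after compound addition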
Procedure, shortened: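 Primary human bronchial epithelial cells in the BE3C system, exposed to compound for 24 h. tPA was quantified by ELISA; DMSO served as baseline, with gain or loss of signal fitted. Cytotoxicity checked in parallel cultures by SRB total-protein staining.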

[2] = read-out: Interleukin-8 (IL8), CXCL8 (gene 3576); assay: BSK_CASM3C_IL8: BioMAP Diversity Plus: CASM3C Assay for Interleukin-8 (IL8) Biomarker Activity (AID 2283042); settings: primary human coronary artery smooth muscle cells; actives raise or lower the signal;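 note: IL-8 protein level quantified by ELISA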
[3] = read-out: Human Leukocyte Antigen - DR isotype (HLADR), HLA-DRA (gene 3122); assay: BSK_CASM3C_HLADR: BioMAP Diversity Plus: CASM3C Assay for Human Leukocyte Antigen - DR isotype (HLADR) Biomarker Activity (AID 2283043); settings: primary human coronary artery smooth muscle cells; actives raise or lower the signal;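 note: cell-surface HLA-DR protein level quantified by ELISA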
[4] = read-out: Macrophage colony-stimulating factor (MCSF), CSF1 (gene 1435); assay: BSK_CASM3C_MCSF: BioMAP Diversity Plus: CASM3C Assay for Macrophage colony-stimulating factor (MCSF) Biomarker Activity (AID 2283044); settings: primary human coronary artery smooth muscle cells; actives raise or lower the signal;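 note: M-CSF protein amount quantified by ELISA after 24 h exposure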
[5] = read-out: Low-density lipoprotein receptor (LDLR), LDLR (gene 3949); assay: BSK_CASM3C_LDLR: BioMAP Diversity Plus: CASM3C Assay for Low-density lipoprotein receptor (LDLR) Biomarker Activity (AID 2283045); settings: primary human coronary artery smooth muscle cells; actives raise or lower the signal;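 note: LDLR protein level on the cell surface quantified by ELISA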
[6] = read-out: Monocyte Chemoattractant Protein-1 (MCP1), CCL2 (gene 6347); assay: BSK_CASM3C_MCP1: BioMAP Diversity Plus: CASM3C Assay for Monocyte Chemoattractant Protein-1 (MCP1) Biomarker Activity (AID 2283046); settings: primary human coronary artery smooth muscle cells; actives raise or lower the signal;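 note: MCP-1 level quantified by ELISA 24 h after dosing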
[7] = BSK_CASM3C_Proliferation: Cell Proliferation Assessment in the BioMAP Diversity Plus: CASM3C Assay (AID 2283047); settings: primary human coronary artery smooth muscle cells;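 note: sulforhodamine B total protein stain as relative cell number at 560 nm; sub-confluent cells exposed 48 h before staining; fitted both ways against DMSO so gain or loss of cell number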
[8] = read-out: Monokine induced gamma interferon (MIG), CXCL9 (gene 4283); assay: BSK_CASM3C_MIG: BioMAP Diversity Plus: CASM3C Assay for Monokine induced gamma interferon (MIG) Biomarker Activity (AID 2283048); settings: primary human coronary artery smooth muscle cells; actives raise or lower the signal;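 note: MIG protein level measured by ELISA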
[9] = read-out: serum amyloid A (SAA), SAA1 (gene 6288); assay: BSK_CASM3C_SAA: BioMAP Diversity Plus: CASM3C Assay for serum amyloid A (SAA) Biomarker Activity (AID 2283049); settings: primary human coronary artery smooth muscle cells; actives raise or lower the signal;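 note: SAA protein level quantified by ELISA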
[10] = BSK_CASM3C_SRB: Viability Assessment in the BioMAP Diversity Plus: CASM3C Assay (AID 2283050); settings: primary human coronary artery smooth muscle cells
[11] = read-out: Thrombomodulin, THBD (gene 7056); assay: BSK_CASM3C_Thrombomodulin: BioMAP Diversity Plus: CASM3C Assay for Thrombomodulin Biomarker Activity (AID 2283051); settings: primary human coronary artery smooth muscle cells; actives raise or lower the signal;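 note: thrombomodulin protein level measured by ELISA 24 h after dosing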
[12] = read-out: Tissue Factor, F3 (gene 2152); assay: BSK_CASM3C_TissueFactor: BioMAP Diversity Plus: CASM3C Assay for Tissue Factor Biomarker Activity (AID 2283052); settings: primary human coronary artery smooth muscle cells; actives raise or lower the signal;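 note: cell surface tissue factor protein level read by ELISA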
[13] = read-out: Interferon-gamma inducible Protein 10 (IP10), CXCL10 (gene 3627); assay: BSK_hDFCGF_IP10: BioMAP Diversity Plus: hDFCGF Assay for Interferon-gamma inducible Protein 10 (IP10) Biomarker Activity (AID 2283053); settings: primary human foreskin fibroblasts; actives raise or lower the signal
Procedure, shortened: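 Primary human foreskin fibroblasts exposed to chemicals for 24 h. IP-10 measured by ELISA; changes fitted bidirectionally against DMSO baseline.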

[14] = read-out: Urokinase-type plasminogen activator receptor (uPAR), PLAUR (gene 5329); assay: BSK_CASM3C_uPAR: BioMAP Diversity Plus: CASM3C Assay for Urokinase-type plasminogen activator receptor (uPAR) Biomarker Activity (AID 2283054); settings: primary human coronary artery smooth muscle cells; actives raise or lower the signal;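 note: cell-surface uPAR protein level quantified by ELISA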
[15] = read-out: Vascular cell adhesion molecule 1 (VCAM1), VCAM1 (gene 7412); assay: BSK_CASM3C_VCAM1: BioMAP Diversity Plus: CASM3C Assay for Vascular cell adhesion molecule 1 (VCAM1) Biomarker Activity (AID 2283055); settings: primary human coronary artery smooth muscle cells; actives raise or lower the signal;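 note: VCAM-1 protein level quantified by ELISA on the cells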
[16] = read-out: Collagen III, COL3A1 (gene 1281); assay: BSK_hDFCGF_CollagenIII: BioMAP Diversity Plus: hDFCGF Assay for Collagen III Biomarker Activity (AID 2283056); settings: primary human foreskin fibroblasts; actives raise or lower the signal
Procedure, shortened: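 ELISA read-out of collagen III from human skin fibroblast cultures sampled 24 h post-dosing. Values were derived by bidirectional fitting relative to the DMSO vehicle control.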

[17] = read-out: Epidermal growth factor receptor (EGFR), EGFR (gene 1956); assay: BSK_hDFCGF_EGFR: BioMAP Diversity Plus: hDFCGF Assay for Epidermal growth factor receptor (EGFR) Biomarker Activity (AID 2283057); settings: primary human foreskin fibroblasts; actives raise or lower the signal
Procedure, shortened: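 Primary human foreskin fibroblasts (hDFCGF system), sampled 24 h after dosing; EGFR quantified by ELISA. Bidirectional fit relative to DMSO baseline; SRB total-protein staining in parallel cultures for cytotoxicity.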

[18] = read-out: Interleukin-8 (IL8), CXCL8 (gene 3576); assay: BSK_hDFCGF_IL8: BioMAP Diversity Plus: hDFCGF Assay for Interleukin-8 (IL8) Biomarker Activity (AID 2283058); settings: primary human foreskin fibroblasts; actives raise or lower the signal
Procedure, shortened: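 Cells used are human skin primary fibroblasts. Chemical is added, cultures run 24 h, then IL-8 is quantified by ELISA, and gain or loss versus DMSO control is fitted in both directions.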

[19] = BSK_hDFCGF_Proliferation: Cell Proliferation Assessment in the BioMAP Diversity Plus: hDFCGF Assay (AID 2283059); settings: primary human foreskin fibroblasts;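 note: curves fitted for both rise and fall of signal versus DMSO baseline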
Procedure, shortened: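 Primary human foreskin fibroblasts, sub-confluent; […]; 10% TCA fix, 0.1% SRB stain, A560 total protein. Gain/loss fitted bidirectionally vs DMSO control.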

[20] = read-out: Macrophage colony-stimulating factor (MCSF), CSF1 (gene 1435); assay: BSK_hDFCGF_MCSF: BioMAP Diversity Plus: hDFCGF Assay for Macrophage colony-stimulating factor (MCSF) Biomarker Activity (AID 2283060); settings: primary human foreskin fibroblasts; actives raise or lower the signal
Procedure, shortened: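 Primary human foreskin fibroblasts dosed with chemical; 24 h later, M-CSF quantified by ELISA; curves fitted in both directions vs DMSO negative control.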

Measured: AC50

C=C(F)C(=O)OC(C(F)(F)F)C(F)(F)F
inactive: all assays above

CC(C)CCCC(C)(C)O
inactive: all assays above

C[C@]12CC[C@@H]3c4ccc(O)cc4CC[C@H]3[C@@H]1CC[C@@H]2O
active: [4] 3.24 µM | [7] 13.4 µM | [8] 12.2 µM | [16] 20 µM | [19] 22.8 µM
inactive: all other assays above

O=S(=O)(O)C(F)(F)C(F)(F)OC(F)(F)C(F)(F)F
active: [9] 44.9 µM and 20 µM
inactive: all other assays above

Nc1ccc(N)c([N+](=O)[O-])c1
active: [6] 7.95 µM | [12] 0.037 µM | [19] 13.4 µM
inactive: all other assays above

COC(=O)c1ccc(C(=O)OC)cc1
not listed: [12]
inactive: all other assays above

C=C(C)C(N)=O
inactive: all assays above

CC(C)Cc1ccc(C(C)C(=O)O)cc1 (centres undefined)
active: [7] 0.2 µM | [11] 6.11 µM | [16] 3.33 µM
inactive: all other assays above

CCCCN(CCO)CCO
inactive: all assays above

CCCCCCCCCCCCS
inactive: [1] | [2] | [4] | [5] | [8] | [9] | [11] | [12] | [17]
active: [3] 33.8 µM | [6] 3.97 µM | [7] 24.4 µM | [10] 28.5 µM | [13] 11.3 µM | [14] 30.3 µM | [15] 6.76 µM | [16] 7.78 µM | [18] 20 µM | [19] 3.2 µM | [20] 9.73 µM

NC(=O)c1c(Cl)cccc1Cl
inactive: all assays above
